# Hits are enriched below; roughly 8.7% of the tested compounds scored in any of these assays.
# 12-LOX inh – ALOX12 (human) lipoxygenase inhibition; Potency, µM (titrated, usually from 108 µM), for the others: top-dose activity change, negative = inhibition, hits mostly inhibitors; purified 12hLO, xylenol orange hydroperoxide absorbance; AID 1671190; 1.1% of 580,000 active; also: % is scaled to controls: 0 for no effect and ±100 for the full control effect
# Target sequence (P18054 whole entry, looked up): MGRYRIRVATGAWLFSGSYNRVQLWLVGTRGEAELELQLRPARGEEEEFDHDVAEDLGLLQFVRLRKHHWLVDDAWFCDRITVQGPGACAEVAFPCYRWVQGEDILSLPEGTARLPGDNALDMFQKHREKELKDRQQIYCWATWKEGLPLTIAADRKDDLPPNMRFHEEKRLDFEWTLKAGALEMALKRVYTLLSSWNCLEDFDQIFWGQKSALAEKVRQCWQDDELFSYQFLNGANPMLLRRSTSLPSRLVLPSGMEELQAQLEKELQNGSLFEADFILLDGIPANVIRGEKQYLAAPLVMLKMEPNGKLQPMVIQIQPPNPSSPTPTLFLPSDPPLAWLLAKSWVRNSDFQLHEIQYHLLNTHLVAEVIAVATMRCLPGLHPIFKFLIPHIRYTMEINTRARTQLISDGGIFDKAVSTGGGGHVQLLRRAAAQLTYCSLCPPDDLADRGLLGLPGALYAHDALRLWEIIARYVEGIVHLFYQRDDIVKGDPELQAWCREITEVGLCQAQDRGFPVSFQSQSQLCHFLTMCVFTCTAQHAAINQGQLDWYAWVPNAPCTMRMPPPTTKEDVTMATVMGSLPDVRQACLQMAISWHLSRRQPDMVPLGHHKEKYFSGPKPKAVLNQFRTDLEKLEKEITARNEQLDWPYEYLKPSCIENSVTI
#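 Hydroperoxide product was detected by ferrous iron/xylenol orange as the 573 to 405 nm absorbance ratio. Arachidonic acid at 40 uM (final) was turned over for 30 min at room temperature by 150 nM human 12hLO, pH 7.0 Hepes buffer, after 15 min compound preincubation.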
# G9a inh – G9a (human) methyltransferase inhibition. G9a H3K9 monomethylation, AlphaScreen, 2 h. Potency, µM (titrated, usually from 102 µM), for inactives: at the top dose activity, negative = inhibition, actives largely listed as inhibitors. 8.8% of 350,000 active; also: % is scaled to controls: 0 for no effect and ±100 for the full control effect; nearly all actives have a fitted effect of over 75% in size
#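 Compounds were preincubated with 20 nM G9a for 15 min, after which biotinylated H3K9 peptide (500 nM) and SAM (20 uM) started a 2 h room-temperature reaction. Monomethylated product was quantified by antibody-based AlphaScreen chemiluminescence.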
# HP1b binding inh – inhibitors of HP1-beta chromodomain binding to methylated histone tails; AlphaScreen HP1-beta / biotin-H3K9me3 peptide binding; Potency, µM (titrated, usually from 114 µM), inactives show at the highest dose activity change, negative = inhibition, usual class: inhibitors; 0.56% of 390,000 active; P83916; also: nearly all actives have a fitted effect of over 70% in size
#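 AlphaScreen: HP1-beta (50 nM) preformed 30 min with biotin-H3(1-18)K9me3 peptide (50 nM) in PBS pH 7.4, 0.01% Tween-20. Compound added for 30 min at RT, then streptavidin donor/nickel chelate acceptor beads (10 ug/mL) for 30 min.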
# JMJD2A Tudor inh – blocks the human JMJD2A Tudor domain | O75164 | AlphaScreen JMJD2A-Tudor / H3K4me3 peptide binding | Potency, µM (top dose mostly 114 µM), for the others: at the top dose activity change, negative = inhibition, actives largely listed as inhibitors | 4.4% of 390,000 active; also: % is scaled to controls: 0 for no effect and ±100 for the full control effect; nearly all actives have a fitted effect of over 50% in size
# BAZ2B block – inhibitors of human BAZ2B bromodomain; Q9UIF8; AlphaScreen BAZ2B-H3K14Ac peptide displacement; Potency, µM (highest dose often 114 µM), without a hit: top-dose activity change, negative = inhibition, usual class: inhibitors; 4.4% of 360,000 active; AID 504333; also: % is scaled to controls: 0 for no effect and ±100 for the full control effect; nearly all actives have a fitted effect of over 60% in size
#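 AlphaScreen displacement: compounds (up to 110uM) incubated 30 min at room temperature with a preformed 50 nM BAZ2B/50 nM biotinylated H3K14Ac peptide complex in PBS pH 7.4 with Tween-20. Donor and acceptor beads at 10 ug/mL final added, 20 min light-protected before reading.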
# Sfp PPTase inh – inhibitors of Bacillus subtilis Sfp phosphopantetheinyl transferase | Biochemical Sfp PPTase activity, qHTS | Potency, µM, inactives show largest response in the series, negative = inhibition, actives largely listed as inhibitors | 3.5% of 310,000 active | AID 1490;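 also: the enzyme is Sfp with the accession as filed and its product quenches rhodamine fluorescence; 0% = enzyme reaction without inhibitor and -100% = no enzyme wells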
#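 Sfp 15 nM + cpd, 15 min RT; start w/ rhodamine-CoA 5 uM, BHQ-2-YbbR 12.5 uM (final); 50 mM Hepes pH 7.6, 10 mM MgCl2, 0.01% NP-40, 0.01% BSA; read 525/598 nm at 0 and 30 min.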
# The depositor's hits bear a star; u = inconclusive; x = no result given; [ ] = remark or other dose. Calls follow the shape of the dose curve; as a rule, active = well fitted curve in the direction sought with a large enough effect; inconclusive = small, poorly fitted or top-dose-only effect, or another doubt; inactive = no such curve, though single readings can be large; an effect the other way counts as inactive or inconclusive. Potency is read from the fitted curve at half-maximal effect.
SMILES,12-LOX inh,G9a inh,HP1b binding inh,JMJD2A Tudor inh,BAZ2B block,Sfp PPTase inh
COc1ccc2c(c1)CN(Cc1ccccc1)CC[C@H]1COC(=O)N21,12.4%[176 µM],x,x,x,x,x
Cc1cc(C(=O)N/N=C/c2cc(Cl)cc([N+](=O)[O-])c2O)n[nH]1,-21.1%,x,26.8%,u,50.1µM*,11.8%
Cc1cc(N)n(CC(=O)N2CC[C@@]3(O)CCN(S(C)(=O)=O)C[C@H]3C2)n1,3.5%,x,x,x,x,x
COc1ccc2nc(SCC(=O)NCc3ccccc3)[nH]c2c1,17.1%,-6.6%,21.5%,-15.9%,-21.8%,8.7%
CCC1CCCCN1C(=S)NC(=O)c1ccc([N+](=O)[O-])cc1 (stereo not drawn),-6.3%,u,-13.0%,u,70.8µM*,-7.5%
Cc1cc(OC(=O)c2cc(Br)ccc2Cl)c([N+](=O)[O-])c(=O)[nH]1,35.5µM*,u,37.6%,-14.5%,u,14.2%
CCn1nccc1C(=O)N1CC[C@H]2C(=O)NCCCCCCN(Cc3ccncc3)[C@@H]2C1,81.4%,x,x,x,x,x
O=C(N=C1c2ccccc2CN1c1ccc(F)cc1)c1ccc(Cl)nc1,-17.0%,22.4µM*,23.3%,-11.6%,4.1%,-2.8%
Cc1ccccc1NS(=O)(=O)c1ccc(F)cc1,-18.5%,6.6%[59 µM],37.1%,-7.9%,2.1%,21.5%
COc1ccc(-c2nc(C#N)c(N3CCN(C(=O)c4cccs4)CC3)o2)cc1OC,-5.7%,x,x,x,x,x
Cc1ccc(-n2ncc3c(NCc4ccco4)ncnc32)c(C)c1,u,50.1µM*,23.9%,-26.9%,u,-0.3%
Cn1c(-[n+]2c(-c3ccccc3)cc(-c3ccccc3)cc2-c2ccccc2)nc2c([N+](=O)[O-])cccc21,u,10µM*,9.6%,-28.7%,-29.4%,-12.8%
O=C(Nc1cccc([N+](=O)[O-])c1)c1ccc(CSc2ccccc2)cc1,0.0%,7.1%[12.7 µM],23.5%,-12.7%,-8.1%,9.2%
O=C(Cn1cnc2sc(-c3ccccc3)cc2c1=O)NCc1ccccc1,24.5%,u,4.9%,-25.0%,13.7%,3.3%
CSc1cccc(N2CC(C(=O)N(CC(C)C)c3c(N)n(Cc4ccccc4)c(=O)[nH]c3=O)CC2=O)c1 (stereo not drawn),u,39.8µM*,25.8%,-29.0%,u,x
Cc1[nH]c2ccccc2c1/C=N/Nc1nncn1N,u,35.5µM*,17.4%,-28.9%,50.1µM*,8.91µM*
N#Cc1ccccc1-c1ccc(COc2ccccc2C(N)=O)cc1,1.7%,x,x,x,x,x
O=C(Nc1ccccc1)c1cccc(C(=O)Nc2ccccc2)n1,426.5%,-12.4%[12.7 µM],32.1%,-8.3%,-16.9%,17.4%
CN(C)/C=N/c1sc2c(c1C(N)=O)CCCC2,2.5%,-9.9%,8.5%,-15.0%,u,6.7%
COc1cccc(CNc2ccc(F)c([N+](=O)[O-])c2)c1O,u,50.1µM*,-16.5%,u,-34.9%,12.2%
CC1(C)Cc2c(C#N)c(NCCN3CCOCC3)nc(-c3ccco3)c2CO1,0.0%,-12.0%[59 µM],27.0%,-9.0%,x,-21.4%
CNC(=O)c1ccc(/C=C/C(=O)C(C#N)c2ccccn2)cc1 (stereo not drawn),-1.9%,x,x,x,x,x
O=C1C(=O)N(C2CCS(=O)(=O)C2)C(c2cccc(O)c2)/C1=C(/O)c1ccc(Cl)cc1 (stereo not drawn),u,31.6µM*,-2.1%,u,79.4µM*,10.9%
CC(=O)N1c2ccccc2C(=O)C1N1CCCCC1 (stereo not drawn),237.5%,50.1µM*,45.3%,-7.5%,4.0%,5.0%
Cc1cc(=O)n2c(C(=O)NCc3ccccc3)c(C(=O)Nc3cccc(C)c3C)sc2n1,-62.0%,x,x,x,x,x
COc1cc(/C=C(\C#N)c2nc3ccc(C)cc3[nH]2)cc([N+](=O)[O-])c1O,44.7µM*,x,35.5µM*,39.8µM*,12.6µM*,3.1%
CCCCCCCCCCCC(=O)NC(Cc1ccc(OC)c([N+](=O)[O-])c1)C(=O)O (stereo not drawn),u,28.2µM*,9.3%,-23.1%,-26.3%,14.0%
Cc1c(C(c2cccc([N+](=O)[O-])c2O)c2c(C)n(C)n(-c3ccccc3)c2=O)c(=O)n(-c2ccccc2)n1C,-18.7%,13.2%[12.7 µM],36.4%,-12.7%,-6.1%,15.2%
O=C(Nc1cccc(F)c1)c1ccccc1-c1ccccc1,-21.6%,5.9%,35.7%,-2.1%,18.7%,21.6%
CSc1nc(SCC(=O)O)c2sc3nc(-c4ccccc4)c4c(c3c2n1)CCC4,u,17.8µM*,u,28.2µM*,22.4µM*,-16.4%
